# For some of these results: Entries with a potency or affinity are not part of this list.
# Experiments:
# Parameters in all cases: scale not given: direction of the effect not stated beside the values
# [1] = biological target: Protein translocase subunit SecA (Escherichia coli (strain K12)) (UniProt P10408); test: Assay to Identify E. coli SecA ATPase Inhibitors; format: functional; conditions: 30 µM
# [2] = biological target: T1, Ubiquitin-activating enzyme e1, putative (Leishmania donovani (strain BPK282A1)) (UniProt E9BSI1); test: Leishmania donovani Ubiquitin Activating Enzyme (LdE1); format: functional; conditions: 30 µM
# T1 sequence (whole entry): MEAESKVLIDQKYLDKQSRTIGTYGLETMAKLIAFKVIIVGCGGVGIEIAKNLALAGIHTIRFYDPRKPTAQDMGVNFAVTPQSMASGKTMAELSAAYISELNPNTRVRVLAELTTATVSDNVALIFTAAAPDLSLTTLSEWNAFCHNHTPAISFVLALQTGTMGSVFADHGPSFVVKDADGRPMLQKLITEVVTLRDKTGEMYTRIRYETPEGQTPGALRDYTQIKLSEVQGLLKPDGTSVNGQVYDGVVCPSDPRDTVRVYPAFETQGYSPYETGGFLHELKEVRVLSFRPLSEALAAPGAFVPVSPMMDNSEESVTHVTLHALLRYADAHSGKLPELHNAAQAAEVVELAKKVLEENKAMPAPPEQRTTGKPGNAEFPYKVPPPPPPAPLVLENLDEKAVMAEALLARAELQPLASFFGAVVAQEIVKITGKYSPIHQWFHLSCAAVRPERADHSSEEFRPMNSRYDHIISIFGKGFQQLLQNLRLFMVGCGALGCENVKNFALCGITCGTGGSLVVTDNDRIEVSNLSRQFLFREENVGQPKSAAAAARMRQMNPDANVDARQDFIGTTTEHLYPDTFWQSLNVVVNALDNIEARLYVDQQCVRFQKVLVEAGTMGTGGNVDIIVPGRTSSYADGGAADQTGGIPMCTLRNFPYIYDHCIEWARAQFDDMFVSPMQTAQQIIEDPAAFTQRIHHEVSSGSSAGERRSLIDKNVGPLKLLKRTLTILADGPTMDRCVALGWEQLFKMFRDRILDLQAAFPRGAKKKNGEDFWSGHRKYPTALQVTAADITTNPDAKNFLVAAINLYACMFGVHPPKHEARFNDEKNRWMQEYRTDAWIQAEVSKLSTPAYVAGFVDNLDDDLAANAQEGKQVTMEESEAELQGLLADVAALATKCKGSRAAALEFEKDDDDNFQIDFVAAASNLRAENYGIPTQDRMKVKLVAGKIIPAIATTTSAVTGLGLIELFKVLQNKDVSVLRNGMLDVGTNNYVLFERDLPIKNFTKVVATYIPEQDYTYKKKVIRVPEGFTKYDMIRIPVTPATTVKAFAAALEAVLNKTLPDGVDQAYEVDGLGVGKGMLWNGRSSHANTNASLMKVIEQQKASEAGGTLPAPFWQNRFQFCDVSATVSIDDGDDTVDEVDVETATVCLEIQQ
# [3] = biological target: AMP-activated protein kinase, AMPK (Homo sapiens) (UniProt P54646+O43741+P54619+Q9UGJ0+Q9Y478+Q13131+Q9UGI9); test: AMP-dependent Kinase enzyme assay. An in vitro enzyme assay that detects ADP turnover that is directly proportional to AMPK activity. This uses naive AMPK that is activated during the assay with MK-8722; format: functional; conditions: 30 µM
# [4] = biological target: Sialic acid-binding Ig-like lectin 9 (Homo sapiens) (UniProt Q9Y336); test: Hs-Siglec9 ALPHAscreen SOP 20170721; conditions: 10 µM
# Chain of Sialic acid-binding Ig-like lectin 9 (Homo sapiens) (Q9Y336 whole entry): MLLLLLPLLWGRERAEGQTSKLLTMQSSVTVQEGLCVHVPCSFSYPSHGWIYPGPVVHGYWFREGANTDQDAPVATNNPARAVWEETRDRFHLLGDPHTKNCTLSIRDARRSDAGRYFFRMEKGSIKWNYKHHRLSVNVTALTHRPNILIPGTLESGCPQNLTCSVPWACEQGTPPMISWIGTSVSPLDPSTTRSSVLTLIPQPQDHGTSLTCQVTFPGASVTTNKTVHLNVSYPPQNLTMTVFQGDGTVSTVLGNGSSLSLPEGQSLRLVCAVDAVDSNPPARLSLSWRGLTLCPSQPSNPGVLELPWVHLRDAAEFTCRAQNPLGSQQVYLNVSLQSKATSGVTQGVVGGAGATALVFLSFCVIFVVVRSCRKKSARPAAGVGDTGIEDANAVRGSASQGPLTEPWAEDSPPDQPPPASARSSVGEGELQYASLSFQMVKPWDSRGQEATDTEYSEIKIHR
# Trypanosoma cruzi = test: Trypanosoma cruzi phosphomannomutase and mannose-1-phosphate guanylyltransferase assay; format: functional; conditions: 10 µM
# [5] = biological target: T2, Arginase-2, mitochondrial (Homo sapiens) (UniProt P78540); test: in vitro enzyme assay to detect the production of urea directly proportional to the activity of Arginase II; format: functional; conditions: 33.3 µM; further: in the data most compounds retested in dose-response had high values
# T2 sequence (whole entry): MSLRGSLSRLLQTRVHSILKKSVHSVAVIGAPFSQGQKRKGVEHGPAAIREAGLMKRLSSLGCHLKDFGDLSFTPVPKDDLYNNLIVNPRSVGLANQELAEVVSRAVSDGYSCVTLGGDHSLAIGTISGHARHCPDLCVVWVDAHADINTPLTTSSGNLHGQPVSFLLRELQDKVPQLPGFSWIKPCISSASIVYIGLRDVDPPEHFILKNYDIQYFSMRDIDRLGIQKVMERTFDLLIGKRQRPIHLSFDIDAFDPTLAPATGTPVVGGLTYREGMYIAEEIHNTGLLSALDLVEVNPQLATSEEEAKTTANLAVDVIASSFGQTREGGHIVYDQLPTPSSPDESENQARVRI
# [6] = biological target: T3, Proteasome subunit beta (Trypanosoma cruzi) (UniProt O96673); test: Trypanosoma cruzi proteasome chymotrypsin-like activity (TcProtChymo) assay.; further: in the data most compounds retested in dose-response had high values; format: functional; conditions: 9.37 µM
# T3 sequence (whole entry): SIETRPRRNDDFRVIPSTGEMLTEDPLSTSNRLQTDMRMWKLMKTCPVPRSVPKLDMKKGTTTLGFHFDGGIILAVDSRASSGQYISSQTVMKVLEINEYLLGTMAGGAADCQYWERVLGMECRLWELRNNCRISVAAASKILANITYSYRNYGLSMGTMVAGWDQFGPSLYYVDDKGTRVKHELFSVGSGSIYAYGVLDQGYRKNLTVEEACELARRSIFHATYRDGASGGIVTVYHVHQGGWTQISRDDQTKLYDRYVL
# Homo sapiens = organism: Homo sapiens; test: To identify inhibition of the IFN signalling (Jak-Stat) pathway via expression of an eGFP reporter gene under the control of an IFN-stimulated response element (ISRE) containing MxA promoter.; format: functional; conditions: 30 µM
# [7] = biological target: T4, Tyrosyl-tRNA synthetase, putative (Trypanosoma cruzi (strain CL Brener)) (UniProt Q4DSP6); test: Trypanosoma cruzi tyrosyl tRNA synthetase (TcYRS) _High Tyrosine SOP; format: functional; conditions: 30 µM; further: in the data most compounds retested in dose-response had high values
# T4 sequence (whole entry): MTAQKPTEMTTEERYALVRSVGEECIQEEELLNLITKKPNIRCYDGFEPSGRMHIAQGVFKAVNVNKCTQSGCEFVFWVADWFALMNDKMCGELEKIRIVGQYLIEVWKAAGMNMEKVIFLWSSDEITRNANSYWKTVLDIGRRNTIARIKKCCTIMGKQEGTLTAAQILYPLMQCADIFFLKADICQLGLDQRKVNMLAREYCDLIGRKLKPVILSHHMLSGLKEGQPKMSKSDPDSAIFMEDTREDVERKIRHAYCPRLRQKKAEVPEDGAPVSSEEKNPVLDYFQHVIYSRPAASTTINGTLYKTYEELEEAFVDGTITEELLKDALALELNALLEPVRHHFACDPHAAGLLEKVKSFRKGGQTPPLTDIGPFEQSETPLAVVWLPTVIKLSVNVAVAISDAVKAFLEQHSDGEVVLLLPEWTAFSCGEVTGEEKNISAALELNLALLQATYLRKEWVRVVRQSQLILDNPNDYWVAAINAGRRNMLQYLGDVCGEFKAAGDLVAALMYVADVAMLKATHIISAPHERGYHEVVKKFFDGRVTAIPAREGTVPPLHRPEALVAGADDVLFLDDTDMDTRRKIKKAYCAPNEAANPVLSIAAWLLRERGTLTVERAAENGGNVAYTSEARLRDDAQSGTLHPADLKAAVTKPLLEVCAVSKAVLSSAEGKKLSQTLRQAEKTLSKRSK
# [8] = biological target: T4, Tyrosyl-tRNA synthetase, putative (Trypanosoma cruzi (strain CL Brener)); test: Trypanosoma cruzi tyrosyl tRNA synthetase (TcYRS) SOP; format: functional; conditions: 30 µM
# [9] = biological target: Chromo domain-containing protein 1 (Saccharomyces cerevisiae (strain ATCC 204508 / S288c) (Baker's yeast)) (UniProt P32657); test: ScCHD-1 Enzyme Inhibition Assay; format: functional; conditions: 30 µM; further: in the data most compounds retested in dose-response had high values
# Chain of Chromo domain-containing protein 1 (Saccharomyces cerevisiae (strain ATCC 204508 / S288c) (Baker's yeast)) (P32657 whole entry, the tested form may be a part): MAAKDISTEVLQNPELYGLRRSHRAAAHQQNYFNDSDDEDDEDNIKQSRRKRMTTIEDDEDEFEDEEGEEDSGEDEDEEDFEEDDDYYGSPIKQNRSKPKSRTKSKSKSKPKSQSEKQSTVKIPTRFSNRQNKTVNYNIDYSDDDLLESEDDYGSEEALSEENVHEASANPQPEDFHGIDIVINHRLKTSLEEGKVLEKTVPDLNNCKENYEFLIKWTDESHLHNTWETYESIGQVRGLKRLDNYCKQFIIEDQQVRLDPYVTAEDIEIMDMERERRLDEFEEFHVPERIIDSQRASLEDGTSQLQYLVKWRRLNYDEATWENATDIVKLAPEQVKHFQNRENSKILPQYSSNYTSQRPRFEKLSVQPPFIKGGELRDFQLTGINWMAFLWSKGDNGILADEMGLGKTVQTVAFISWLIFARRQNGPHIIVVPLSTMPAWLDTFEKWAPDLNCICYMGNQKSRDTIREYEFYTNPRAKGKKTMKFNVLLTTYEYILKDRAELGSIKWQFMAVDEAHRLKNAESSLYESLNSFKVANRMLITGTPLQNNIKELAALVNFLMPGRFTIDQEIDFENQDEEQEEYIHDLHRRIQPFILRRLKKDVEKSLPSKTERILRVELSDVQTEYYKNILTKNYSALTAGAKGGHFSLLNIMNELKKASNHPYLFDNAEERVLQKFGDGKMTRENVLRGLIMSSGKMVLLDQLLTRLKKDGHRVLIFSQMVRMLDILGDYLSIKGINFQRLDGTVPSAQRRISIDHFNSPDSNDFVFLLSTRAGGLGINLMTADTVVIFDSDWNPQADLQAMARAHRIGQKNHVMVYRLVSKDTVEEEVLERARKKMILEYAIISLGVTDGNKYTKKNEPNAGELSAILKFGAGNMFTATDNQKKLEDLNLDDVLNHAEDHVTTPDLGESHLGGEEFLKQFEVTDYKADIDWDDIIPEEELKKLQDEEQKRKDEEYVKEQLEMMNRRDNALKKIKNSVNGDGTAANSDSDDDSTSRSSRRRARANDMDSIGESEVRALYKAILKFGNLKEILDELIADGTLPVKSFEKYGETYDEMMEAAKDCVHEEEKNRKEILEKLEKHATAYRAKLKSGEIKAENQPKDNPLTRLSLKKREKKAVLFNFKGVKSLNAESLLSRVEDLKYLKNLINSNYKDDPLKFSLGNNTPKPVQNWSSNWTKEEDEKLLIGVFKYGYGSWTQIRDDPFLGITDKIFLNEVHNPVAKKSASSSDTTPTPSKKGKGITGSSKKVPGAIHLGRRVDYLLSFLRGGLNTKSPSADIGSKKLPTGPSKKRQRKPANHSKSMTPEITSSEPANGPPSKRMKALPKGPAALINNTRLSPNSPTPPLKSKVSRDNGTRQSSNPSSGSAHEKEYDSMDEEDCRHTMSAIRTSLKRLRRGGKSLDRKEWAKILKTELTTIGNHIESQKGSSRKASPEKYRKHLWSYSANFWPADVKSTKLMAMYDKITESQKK
# Chain of Protein translocase subunit SecA (Escherichia coli (strain K12)) (P10408 whole entry): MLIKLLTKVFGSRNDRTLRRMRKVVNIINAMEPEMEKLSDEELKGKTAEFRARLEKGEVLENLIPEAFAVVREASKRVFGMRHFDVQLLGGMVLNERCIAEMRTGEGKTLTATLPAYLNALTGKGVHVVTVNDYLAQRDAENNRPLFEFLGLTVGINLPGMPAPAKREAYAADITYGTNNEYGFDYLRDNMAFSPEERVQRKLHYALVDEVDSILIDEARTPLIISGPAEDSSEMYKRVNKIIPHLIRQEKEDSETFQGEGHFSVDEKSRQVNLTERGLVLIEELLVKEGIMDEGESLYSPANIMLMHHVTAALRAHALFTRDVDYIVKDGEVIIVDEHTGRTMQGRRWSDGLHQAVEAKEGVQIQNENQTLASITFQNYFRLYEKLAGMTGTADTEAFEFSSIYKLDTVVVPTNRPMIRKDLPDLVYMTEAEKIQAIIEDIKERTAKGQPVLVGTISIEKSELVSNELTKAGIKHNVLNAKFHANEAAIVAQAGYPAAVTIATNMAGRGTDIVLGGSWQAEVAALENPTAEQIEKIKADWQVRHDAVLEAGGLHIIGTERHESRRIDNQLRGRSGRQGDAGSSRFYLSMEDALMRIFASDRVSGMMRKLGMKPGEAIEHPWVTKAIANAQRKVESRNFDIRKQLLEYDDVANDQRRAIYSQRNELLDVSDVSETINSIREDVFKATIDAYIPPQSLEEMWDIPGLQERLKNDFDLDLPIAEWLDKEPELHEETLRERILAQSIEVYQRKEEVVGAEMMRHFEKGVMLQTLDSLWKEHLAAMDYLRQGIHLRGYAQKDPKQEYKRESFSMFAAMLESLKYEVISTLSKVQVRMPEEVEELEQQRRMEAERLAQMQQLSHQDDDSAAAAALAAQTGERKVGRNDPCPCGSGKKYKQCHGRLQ
Structure (SMILES),Percent Effect [1],Percent Effect [2],Percent Effect [3],Percent Effect [4],Percent Effect (Trypanosoma cruzi),Percent Effect [5],Percent Effect [6],Percent Effect (Homo sapiens),Percent Effect [7],Percent Effect [8],Percent Effect [9]
COC(=O)c1ccccc1NC(=O)c1nc2ccccc2n(C)c1=O,-1.59%,10.4%,1.48%,-0.871%,5.82%,1.94%,6.79%,17%,4.23%,16.7%,-8.57%
CCS(=O)(=O)N1CCC2(CCCN(Cc3cc(OC)ccc3F)C2)C1 (stereo unspecified),-4.17%,6.94%,-5.98%,-4.29%,-2.23%,0.883%,14.6%,16.9%,6.32%,7.69%,-4.39%
Cc1ccccc1CCNC(=O)C1CC(=O)N(CC(F)(F)F)C1 (stereo unspecified),-3.95%,24.3%,-20.9%,-4.07%,1.42%,-21.2%,10.1%,25.2%,5.42%,18.5%,-11.1%
Cc1ccc(CNC(=O)CCSCc2csc(C)n2)cn1,-2.98%,17.7%,-1.48%,-3.29%,1.42%,4.18%,0.0819%,8.57%,0.493%,8.86%,-3.92%
CCc1cc(N[C@H]2CC[C@H](O)CC2)n2nc(C)c(C)c2n1,-3.74%,1.39%,0.211%,-3.49%,-2.82%,-0.442%,5.09%,-20.9%,-9.47%,10.3%,-3.52%
Cc1nc2ccnn2c(C)c1CCC(=O)N1CCC(C(N)=O)CC1,-6.89%,2.63%,0.295%,-2.71%,-5.32%,2.88%,5.5%,4.03%,5.42%,1.24%,1.87%
Cc1csc(C2CCCCN2C(=O)CN(C)C2CC2)n1 (stereo unspecified),1.03%,-13.9%,0.541%,-1.97%,2.56%,-2.37%,8.75%,-15.9%,1.04%,5.06%,9.83%
COCCCNC(=O)CN1CCCC1c1c(C)nn(C)c1Cl (stereo unspecified),-8%,8.86%,-7.07%,-3.46%,2.15%,2.37%,7.38%,-0.237%,1.04%,-7.59%,-25.1%
CCn1nc2c(cc1=O)CN(Cc1nc(N)c3ccccc3n1)CC2,-5.07%,5.48%,-62.9%,1.04%,3.92%,3.64%,14.6%,-3.85%,2.15%,12.5%,-7.75%
Cc1cc(C)n(CC(=O)N2CCC(NS(C)(=O)=O)CC2)n1,-2.87%,15.8%,1.32%,0.107%,-1.69%,-2.3%,8.69%,-0.413%,5.39%,12.2%,-9.21%
COCC(C)(O)CNC(=O)COc1ccccc1OC (stereo unspecified),-1.78%,2.74%,6.7%,-4.63%,-4.31%,2.27%,8.52%,1.8%,5.38%,7.5%,-3.71%

# — ChEMBL document CHEMBL3988442, “University of Dundee, Small-Polar-MMV Screening Library” (2021)
